Assay outcomes (PubChem)
TrxR1 substrate – rat thioredoxin reductase 1 substrate activity. 390,000 tested, 0.01% active. Potency, µM (doses to about 114 µM), for the others: top-dose activity change, negative = substrate turnover. purified TrxR1 substrate turnover, NADPH consumption readout. O89049; further: on the % scale 0 is the no-effect control and ±100 the full control effect; nearly all actives have a fitted effect of over 50% in size
Target sequence (O89049 whole entry, looked up): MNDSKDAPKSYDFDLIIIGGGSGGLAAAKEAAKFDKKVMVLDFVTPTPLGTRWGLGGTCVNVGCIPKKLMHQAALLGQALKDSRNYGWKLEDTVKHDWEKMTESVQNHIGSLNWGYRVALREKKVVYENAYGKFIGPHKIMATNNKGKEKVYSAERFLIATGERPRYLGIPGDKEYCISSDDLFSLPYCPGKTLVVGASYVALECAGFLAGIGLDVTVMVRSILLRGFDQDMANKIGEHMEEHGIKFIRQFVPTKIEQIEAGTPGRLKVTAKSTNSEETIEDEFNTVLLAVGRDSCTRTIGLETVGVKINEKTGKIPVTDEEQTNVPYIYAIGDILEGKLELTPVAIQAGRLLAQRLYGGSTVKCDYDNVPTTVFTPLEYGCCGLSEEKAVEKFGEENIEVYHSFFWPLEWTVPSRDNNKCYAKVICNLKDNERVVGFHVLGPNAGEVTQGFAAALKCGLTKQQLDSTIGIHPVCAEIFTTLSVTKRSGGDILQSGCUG
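Rat TrxR1, dispensed at 90 nM, was prereduced with 400 uM NADPH (final) for 5 min at ~22 deg C, then incubated with compound 15 min before 400 uM selenite. A first-read NADPH fluorescence drop versus no-compound background flagged substrates.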
Nrf2 ARE act – Nrf2 pathway activation. AREc32 ARE-luciferase reporter (MCF7-derived line), luminescence, 24 h. Potency, µM (highest dose often 46.1 µM), for inactives: at the top dose activation, hits mostly activators. 410,000 tested, 0.31% active. AID 624171; further: % of control where 0% means no effect; nearly all actives have a fitted effect of over 65% in size
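Steps: seed AREc32_Fluc cells (1000/well, 5% FBS OPTI-MEM); incubate overnight at 37 deg C; add 23 nL compound; incubate 24 hr; add Steady-Glo; hold 30 min RT; read luminescence.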
GALK inhibitor – blocks human galactokinase activity; Potency, µM (titrated, usually from 57.5 µM), inactives show at the top dose activity change, negative = inhibition, most hits filed as inhibitors; AID 1868; Purified GALK, Kinase-Glo residual ATP luminescence; 270,000 tested, 0.007% active; further: on the % scale 0 is the no-effect control and ±100 the full control effect
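Luminescence from leftover ATP (Ultra-Glo luciferase/luciferin) served as read-out after a 1 h room-temperature reaction of 5 nM GALK with 35 uM ATP and 100 uM galactose.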
rTrxR1 inhibitor – inhibitors of rat thioredoxin reductase 1; 390,000 tested, 1% active; AID 588453; Potency, µM (series often up to 114 µM), for inactives: at the top dose activity change, negative = inhibition, hits mostly inhibitors; recombinant rTrxR1, NADPH fluorescence consumption, selenite substrate; further: on the % scale 0 is the no-effect control and ±100 the full control effect; nearly all actives have a fitted effect of over 65% in size
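Rat TrxR1 (90 nM in the dispensed reagent) was pre-reduced with 400 uM NADPH for 5 min at room temperature, then incubated with compound for 15 min. After 400 uM selenite was added, NADPH fluorescence (Ex 340/Em 450 nm) was followed for 8 min.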
A549 tox – A549 cytotoxicity, counter-screen for Nrf2 inhibitors. Potency, µM (highest dose often 46 µM), for inactives: top-dose activity change, negative = cytotoxicity, usual class: inhibitors. A549 ARE-Fluc cells, CellTiter-Fluor viability, 18-24 h. 390,000 tested, 0.16% active. AID 504648; further: on the % scale 0 is the no-effect control and ±100 the full control effect
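Cytotoxicity counterscreen: CellTiter-Fluor fluorescence was measured in A549 ARE_Fluc cells after 18-24 h of compound exposure in a concentration series. The subsequent BugLite luminescent read reports ARE-luciferase activity.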
Nrf2 inh – blocks Nrf2 signaling | AID 504444 | A549 ARE-Fluc reporter, luciferase luminescence, 18-24 h | 360,000 tested, 2.1% active | Potency, µM (top dose mostly 46 µM), for the others: at the top dose activity change, negative = inhibition, usual class: inhibitors; further: on the % scale 0 is the no-effect control and ±100 the full control effect; nearly all actives have a fitted effect of over 60% in size
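A549 ARE_Fluc cells (5000/well, 5% FBS OPTI-MEM) pre-incubated 2 h, then treated with compounds 18-24 h at 37C/5% CO2 in concentration-response. CellTiter-Fluor viability read first; BugLite luciferase luminescence after 15 min at room temperature gives Nrf2 activity.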
* hit, by the source's call; ? = inconclusive; nt = no result given; [ ] = dose if it differs, or a comment. Most compounds without a hit are left out; they make up all but 3% or so of the library. The call rests on the fitted dose curve; in most records, active means well fitted curve in the direction sought with a large enough effect; inconclusive means small, poorly fitted or top-dose-only effect, or another doubt; inactive means no such curve, though single readings can be large; an effect the other way counts as inactive or inconclusive. Potency means the concentration at half of the fitted maximal effect.

SMILES | TrxR1 substrate | Nrf2 ARE act | GALK inhibitor | rTrxR1 inhibitor | A549 tox | Nrf2 inh
O=C(O)COc1cccc(NC(=O)c2ccccc2)c1 | -2%[57.1 µM] | 2% | 8% | -7% | -5% | 2%
N#CC1=C(SCC(=O)Nc2ccc(C(=O)O)cc2)NC(=O)CC1c1ccco1 (centres undefined) | 10% | 0% | nt | ? | ? | ?
Cc1ccc(C(=O)N/N=C\c2ccc(-c3ccc(Cl)c(Cl)c3)o2)cn1 | 61% | -3% | nt | 13% | -17% | 18µM*
COc1cccc(NS(=O)(=O)c2ccc3c(c2)[C@H]2C=CC[C@H]2[C@@H](c2ccccc2Cl)N3)c1 | 6% | -2% | nt | -4% | -19% | 21µM*
CC(C)CNS(=O)(=O)c1ccc(CCC(=O)N2CCN(c3ccccc3)CC2)cc1 | 1%[57.1 µM] | 2% | 0% | 14%[57.1 µM] | ? | 10µM*
Cc1nc2ccccc2c(=O)n1/N=C/c1ccc([N+](=O)[O-])o1 | nt | nt | -3% | nt | nt | nt
N#Cc1ccsc1NC(=O)COC(=O)CCS(=O)(=O)c1ccccc1 | 3%[57.1 µM] | 0% | nt | -2%[2.29 µM] | 5% | 3%
COc1ccc(/C=N/NC(=O)c2cc3cc(OC)c(OC)cc3[nH]2)cc1 | 0% | 2% | 3% | -7% | 0% | 21µM*
O=[N+]([O-])c1cc(S(=O)(=O)Oc2ccccc2)ccc1Cl | 5%[57.1 µM] | -3% | nt | ? | 4% | 4%
Cc1cc([N+](=O)[O-])ccc1NCc1ccccc1 | -4% | 4% | 6% | -4% | ? | 18µM*
CCOC(=O)C(C(=O)OCC)C(C(=O)OCC)N1CCOCC1 (centres undefined) | 6% | 0% | -2% | 1.3µM* | -7% | 3%
CCCCn1c(-c2ccc(Br)cc2F)nc2c1c(=O)[nH]c(=O)n2CC(C)C | 3% | 5% | 5% | 14% | ? | 21µM*
O=C1S/C(=C\c2ccc(N3CCOCC3)o2)C(=O)N1Cc1c(F)cccc1Cl | 4%[57.1 µM] | 0% | -2% | 2.5µM* | -2% | -8%
COc1cc(Cl)c(NC(=O)CN(C)S(=O)(=O)c2ccc3[nH]c4c(c3c2)CCCC4)c(OC)c1 | -8% | 6% | nt | 4% | -1% | 23µM*
Cc1ccc(S(=O)(=O)Nc2ccc(-n3c(C)nc4ccccc4c3=O)cc2)cc1 | 4% | -1% | nt | 12% | 0% | 18µM*
Cc1cccc(Cn2c(=O)n3nc(-c4ccccc4)nc3c3ccccc32)c1 | 10% | 0% | nt | 21% | -6% | 15µM*
COC(=O)c1cc(C(=O)OC)n(Cc2ccc(F)cc2)c1C | -6% | 0% | 0% | 6% | 1% | 10%
Cc1nn(Cc2ccc(Cl)cc2Cl)c(C)c1NC(=O)c1nn(C)cc1Cl | 12% | 0% | -1% | 17% | 1% | nt
CCOC(=O)N1CCN(C(=O)c2ccc3c(=O)n(Cc4ccc(Cl)cc4)c(=S)[nH]c3c2)CC1 | -16% | 1% | -1% | -11% | -8% | ?
CCN(CC)CCCNC(=O)/C=C/C(=O)O | 19%[57.1 µM] | 0% | 0% | 2.8µM* | 1% | -1%
COCCCNc1oc(COc2ccc(Cl)cc2Cl)nc1C#N | -9% | 8% | -2% | 25µM* | -4% | -9%
O=C(N[C@@H]1CCC(=O)N(CC[C@H](Sc2ccccc2)c2ccccc2)CC1)OCc1ccccc1 | -8% | 5% | nt | -19% | -6% | -9%
Cc1cc(C)c(C)c(OCC(=O)Nc2ccc(S(=O)(=O)Nc3nc(C)cc(C)n3)cc2)c1 | 2% | -1% | nt | 7% | 0% | -5%
COc1cc(NC(=O)c2cc3ccccc3cc2OC)ccc1NC(=O)c1cccs1 | 6% | -1% | 6% | 21% | -10% | 5.2µM*
COc1ccc(CNC(=O)c2c(C)oc3c2C(=O)c2ccccc2C3=O)cc1 | -4% | -5% | nt | 16% | 4.6µM* | 4.1µM*
SMILES | TrxR1 substrate | Nrf2 ARE act | GALK inhibitor | rTrxR1 inhibitor | A549 tox | Nrf2 inh
CCCCN(CCCC)S(=O)(=O)c1ccc(C(=O)Nc2nnc(CSC)o2)cc1 | -3% | 0% | 3% | -4% | -24% | 7.3µM*
CC(C)(C)OC(=O)NCCCCCNC(=O)c1[nH]cnc1C(=O)Nc1cccc(Cl)c1 | 8%[57.1 µM] | 0% | nt | 6%[57.1 µM] | ? | 21µM*
CCCCn1nc(NC(=O)c2cccs2)c2cc3ccccc3nc21 | 40% | 0% | 0% | 24% | -18% | 12µM*
Cc1[nH]nc2c1C1(C(=O)N(Cc3ccc(Cl)cc3)c3ccccc31)C(C#N)=C(N)O2 (centres undefined) | -3%[57.1 µM] | 0% | 0% | 22% | -6% | 21µM*
COc1c(C)cccc1C(=O)Nc1ccc(-c2nc3ccccc3s2)c(Cl)c1 | 60% | 0% | nt | 47% | -23% | 26µM*
O=[N+]([O-])c1ccc(Oc2ccc(/C=N/O)cc2)nc1 | 1% | 2% | 4% | 9% | -2% | -15%
Cc1ccc(/C(N)=N/OC(=O)c2ccco2)cc1 | 2% | 24% | 2% | 9% | 0% | ?
Cc1cc(OCC(=O)NC(Cc2c[nH]c3ccccc23)C(=O)O)ccc1Cl (centres undefined) | 14% | -1% | nt | 7% | 0% | 6%
Cc1ccc(NC(=O)Cn2c(=O)n(CCCCCC(=O)NCc3ccc(F)cc3)c(=O)c3sccc32)cc1C | 3% | 0% | nt | 9% | -1% | -11%
N#C/C(=C\c1ccccc1)C(=O)NNS(=O)(=O)c1cccc([N+](=O)[O-])c1 | -2% | -1% | nt | 10µM* | -1% | -15%
N#CC(C#N)=C1c2cc(S(N)(=O)=O)ccc2-c2ccc(S(N)(=O)=O)cc21 | 9% | 10% | -3% | 10µM* | -13% | ?
Cc1ccccc1OCCn1c(CCNC(=O)C2CCCCC2)nc2ccccc21 | 5% | 1% | nt | 21% | -1% | ?
CN(C)S(=O)(=O)c1cccc(C(=O)NC2CCCc3ccccc32)c1 (centres undefined) | -2% | 3% | 2% | -1% | -1% | 2%
CN1C(=O)C2(NCCc3c2[nH]c2ccccc32)c2ccccc21 (centres undefined) | -2% | 3% | -3% | -10% | -16% | 0%
Cc1ccccc1CN1CCc2nc(N3CCN(c4ncccn4)CC3)ncc2C1 | -2%[57.1 µM] | -1% | nt | 4%[57.1 µM] | -22% | nt
Cc1ccc2c(n1)sc1c(-c3ccc(Br)cc3)c(C#N)c(N)nc12 | 23% | 4% | nt | ? | ? | 21µM*
CCCN1CCN(C(=S)Nc2ccccc2C(F)(F)F)CC1 | -5% | 2% | -1% | ? | -2% | 16µM*
CCCN(CCC)Cc1c(C(=O)N/N=C/c2ccoc2)nnn1-c1nonc1N | -1% | -1% | 14% | -4% | -1% | 11%
O=C(Nc1ccccc1)c1ccc(CN2CCc3ccccc3C2)cc1 | -1%[57.1 µM] | 8% | -3% | 4%[57.1 µM] | 1% | 24%
